Laboratory results as given in PubChem BioAssay (NCI).
Several values for one entry are separate records, joined by “and”; a condition that tells them apart may be missing. Equal entries are not always repeated. The panel holds about 83,000 compounds, 20% with a hit somewhere; the sample as a whole holds those more often.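 Compound tested at a single concentration for 48 hours in 96-well plates; a percent growth value below 10 was scored as active.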 Values without a mark were called inactive. Activity calls are given as the source filed them.

Test system: MDA-MB-468 breast
Assay: NCI-60 one-dose screen, 48 h (100 = growth as untreated, 0 = no growth, -100 = all killed)
Details: 10 µM unless noted

SMILES | growth
CCOC(=O)/C(F)=C/C1CC1C1CCCCC1 (centres undefined) | 96.9%
COc1cc(-c2nc3ccccc3s2)ccc1NC(=O)COc1ccc(Cl)cc1 | 21.3%
O=C(Nc1ccc(Nc2ccncc2)cc1)c1ccc(Nc2ccnc3ccc([N+](=O)[O-])cc23)cc1 | 83.4%
CCN1CCN(CC(=O)Nc2nc3ccc(NCc4ccc(Br)cc4)cc3s2)CC1 | 61.1%
C#CCn1cnc2cnc(Nc3cccc(NC(=O)CCl)c3)nc21 | -17.3% [6.25 µM] (active)
N#CC1=C(N)Oc2c(sc3c(Br)cccc23)C1c1ccc([N+](=O)[O-])cc1 (centres undefined) | 42.2%
CN1CCN(c2ccc3nc(-c4[nH]ncc4Nc4ncnc5c4OCCCN5)[nH]c3c2)CC1 | -76.3% (active)
S=C1NCc2cncnc2N1 | 99.7%
C=C(C)[C@H]1CC/C(C)=C/CC[C@]2(C)O[C@H]2CC/C(COC(=O)[C@@H](OC(C)=O)[C@H](NC(=O)c2ccccc2)c2ccccc2)=C\[C@@H]1O | 84.4%
N#Cc1ccc(NC(=O)c2sc3nc4c(cc3c2N)C(=O)CCC4)cc1 | 97.6%
C/C=C/C1=CN2C(=O)c3cc(OC4OC(C)C(NC)C(C)(O)C4O)c(C)cc3N=C[C@@H]2C1 (some centres undefined) | -52.9% (active)
COC(=O)C1=COC(C)C2C[n+]3ccc4c([nH]c5ccccc54)c3CC12 (centres undefined) | 94.2% and 85.8%
O=C(O)c1ccc(-n2c(=O)n(-c3cccc(C(F)(F)F)c3)c(=O)c3cc(-c4ccc(F)cc4F)ccc32)cc1 | -4.52% (active)
COc1ccc(NC(=O)Nc2ccc3c(ccn3C(=O)c3cccc(F)c3)c2)cc1 | 86.6%
C#CCNCCCN1C(=O)c2ccc3c4c(ccc(c24)C1=O)C(=O)N(CCCNCC#C)C3=O | -85.6% (active)
CC1c2ccccc2N(S(=O)(=O)c2ccccc2)C1C (centres undefined) | 37.9%
CCOC(=O)C1=C(C)Nc2nc3ccccc3n2C1c1cccc(Br)c1 (centres undefined) | 54.2%
Cc1nc2cccc(NCc3ccc(C(=O)NO)cc3)c2c(=O)n1-c1ccccc1 | -15.3% (active)
O=C1/C(=C\c2cccn2Cc2ccccc2)c2ccccc2N1c1c(Cl)cccc1Cl | -77.5% (active)
CCc1c(C(=O)NCc2c(O)ccc3cccc(O)c23)[nH]c(C)c1C(C)=O | 18.5%

SMILES | growth
CCN(CC)c1ccc(/C=C2/NC(=O)NC2=O)cc1 | 37.8%
CCCC1(c2ccccc2)NC(=O)NC1=O (centres undefined) | 104%
COc1cc(-c2cc(/C=C/C(=O)c3ccc(N)cc3)[nH]n2)cc(OC)c1OC | -47.7% (active)
CC(C)c1ccc(NC(=O)Nc2ccc(NC(=O)c3ccccc3N)cc2)cc1 | 81.4%
Cn1cc(C2=C(c3coc4cc(Br)ccc34)C(=O)NC2=O)c2ccccc21 | 5.23% (active)
COc1cc(/C=C2/C(=O)Nc3ccc(Cl)cc32)ccc1OCc1ccc(Cl)cc1 | 87.2%
O=C(Oc1ccc(Cl)cc1[N+](=O)[O-])Oc1ccc(Cl)cc1[N+](=O)[O-] | 114%
CC(C)CCSc1nc(Nc2ccccc2)c(C#N)c(-c2ccc(F)cc2)n1 | 60.6%
CCCn1cnc2c(c1=N)C(c1ccc(Cl)cc1)c1sc3c(C)cccc3c1O2 (centres undefined) | 30.9%
CC1=C(O)C(=O)C(C(C#N)(C#N)C(C#N)C#N)C1 (centres undefined) | 102%
CCN(CC)CCCCCCCNc1c2ccc(Cl)cc2nc2ccc(OC)cc12 | -86.6% (active)
CCOC(=O)C1=C(C)N=C2Sc3cccc(OC)c3N2[C@H]1c1ccccn1 | 108%
C1=C(N2CCCC2)CCC1 | 96.2%
Clc1nc(Cl)c2ncn(CCOCCn3cnc4c(Cl)nc(Cl)nc43)c2n1 | -72.3% (active)
O=C1C=C(Nc2ccc([N+](=O)[O-])cc2)c2ccccc2C1=O | 41.1%
O=C(/C=C/c1ccc(Cl)cc1)c1ccc(Nc2nc(NCCO)nc(N3CCOCC3)n2)cc1 | 69.4%
O=[N+]([O-])c1ccc(S(=O)(=O)NN=C2CCCCC2)cc1 | 115%
O=C1c2ccccc2C(=O)c2c1ccc(C(Br)Br)c2[N+](=O)[O-] | -66.5% (active)
C=CCn1c(SCC(=O)Nc2ccc(C(=O)/C=C/c3ccccc3)cc2)nnc1-c1ccc(OC)c(OC)c1 | 59.5%
